Screening results: PubChem BioAssay, National Center for Advancing Translational Sciences (NCATS)
Only a selection was taken, and hits are over-represented in it overall.
Methyltransferases – Primary Screen for Target Class Profiling of Small Molecule Inhibitors of Methyltransferases | purified enzyme, MTase-Glo SAH luminescence; active compounds read low | calls only at 40 µM | 3.9% of 25,000 active | AID 1745853, 2022; call rule not given here
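Each enzyme was assayed with SAM and its substrate. SAH formation detected by MTase-Glo luminescence; single-point 40 uM screen[…].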
MTase-Glo counter – detection enzyme interference, methyltransferase counter-screen | shares compounds with Methyltransferases | MTase-Glo coupled enzymes, SAH conversion luminescence, no MTase | Potency, µM (titrated, usually from 57.3 µM), for inactives: at the top dose activity change, negative = inhibition, hits mostly inhibitors | 6% of 180 active | AID 1745851; active means well fitted inhibition curve with a large enough effect; inconclusive means small, poorly fitted or top-dose-only effect; further: potency means the concentration at half of the fitted maximal effect
An asterisk follows results filed as active; i = inactive; u = inconclusive; + = active, no number; [ ] = another dose, or the depositor's remark. On the % scale 0 is the no-effect control and ±100 the full control effect.

SMILES	Methyltransferases	others
COc1ccccc1NC(=O)N1Cc2ccccc2-n2cccc2C1c1ccc(N(C)C)cc1 (stereo unspecified)	i
Cn1nc(-c2ccc(F)cc2)cc1[C@H]1CN2CC[C@H]1C[C@@H]2CNC(=O)c1cccs1	i
CC1CCCCCC(=O)c2c(O)cc(O)cc2CC(=O)O1 (stereo unspecified)	i
COc1ccc(C2c3cccn3-c3ccccc3CN2C(=O)Nc2ccccc2F)cc1OC (stereo unspecified)	i
COc1ccc(OC)c(NC(=O)N2Cc3ccccc3-n3cccc3C2c2ccc(C(C)C)cc2)c1 (stereo unspecified)	i
Cc1[nH]nc2ccc(-c3cncc(OC[C@@H](N)Cc4c[nH]c5ccccc45)c3)cc12	+
CCOCCCNC(=O)N1Cc2ccccc2-n2cccc2C1c1ccc(OC)cc1 (stereo unspecified)	i
O=C(NCc1ccccc1)N1Cc2ccccc2-n2cccc2C1c1ccccc1Cl (stereo unspecified)	i
CCCN(CCC)C1CCc2ccc(O)cc2C1 (stereo unspecified)	+
CCc1ccc(C2c3cccn3-c3ccccc3CN2C(=O)Nc2cccc(C)c2C)cc1 (stereo unspecified)	i
COc1ccc(-c2cc3c(cn2)CN(C)CCN3)cn1	+	MTase-Glo counter=-2%[114 µM]
COC(=O)c1ccc(NC(=O)N2Cc3ccccc3-n3cccc3C2c2ccc(OC)c(OC)c2)cc1 (stereo unspecified)	i
O=C(NCc1ccccc1)N1Cc2ccccc2-n2cccc2C1c1ccc(F)cc1 (stereo unspecified)	i
Cc1cccc(C2c3cccn3-c3ccccc3CN2C(=O)Nc2ccc(Br)c(C)c2)c1 (stereo unspecified)	i
O=C(Nc1cccc(C(F)(F)F)c1)N1Cc2ccccc2-n2cccc2C1c1cccs1 (stereo unspecified)	i
CCOc1ccccc1NC(=O)N1Cc2ccccc2-n2cccc2C1c1cccc(C)c1 (stereo unspecified)	i
C[C@H]1CCC[C@H](O)CCC/C=C/c2cc(O)cc(O)c2C(=O)O1	+
COc1cc(C(=O)O[C@H]2[C@@H]3C=CO[C@@H](O[C@@H]4O[C@H](CO)[C@@H](O)[C@H](O)[C@H]4O)[C@@H]3[C@@]3(CO)O[C@@H]23)ccc1O	+
COc1ccc(NC(=O)N2Cc3ccccc3-n3cccc3C2c2cccc(Cl)c2)cc1OC (stereo unspecified)	i
CCOc1ccc(C2c3cccn3-c3ccccc3CN2C(=O)Nc2ccc(CC)cc2)cc1 (stereo unspecified)	i
CCOC(=O)c1ccccc1NC(=O)N1Cc2ccccc2-n2cccc2C1c1cccc(Cl)c1 (stereo unspecified)	i
COc1ccc(NC(=O)N2Cc3ccccc3-n3cccc3C2c2ccccc2)cc1 (stereo unspecified)	i
CC(C)C1c2cccn2-c2ccccc2CN1C(=O)Nc1ccccc1 (stereo unspecified)	i
c1ccc2c(N3CCNCC3)cccc2c1	+
COC(=O)c1ccc(NC(=O)N2Cc3ccccc3-n3cccc3C2c2cccs2)cc1 (stereo unspecified)	i
SMILES	Methyltransferases	others
CCc1ccc(C2c3cccn3-c3ccccc3CN2C(=O)NCc2ccco2)cc1 (stereo unspecified)	i
CC[C@H]1CN2CC[C@H]1C[C@@H]2CNCc1ccc(-c2ccccc2)cc1	+	MTase-Glo counter=2%[85.7 µM]
Cc1cccc(C2c3cccn3-c3ccccc3CN2C(=O)Nc2ccc3c(c2)OCCO3)c1 (stereo unspecified)	i
CC(C)CCNC(=O)N1Cc2ccccc2-n2cccc2C1c1cccc(Cl)c1 (stereo unspecified)	i
O=C1NC(=O)c2c1c1c3ccccc3[nH]c1c1[nH]c3ccccc3c21	+
COc1ccc(C2c3cccn3-c3ccccc3CN2C(=O)NCc2ccc(F)cc2)cc1OC (stereo unspecified)	i
CC(C)c1ccc(C2c3cccn3-c3ccccc3CN2C(=O)Nc2cc(F)ccc2F)cc1 (stereo unspecified)	i
COc1cccc(CNC(=O)N2Cc3ccccc3-n3cccc3C2c2cccc(Cl)c2)c1 (stereo unspecified)	i
Cc1ccc(CNC(=O)N2Cc3ccccc3-n3cccc3C2C)cc1 (stereo unspecified)	i
O=C(Nc1ccccc1)N1Cc2ccccc2-n2cccc2C1c1cccc(Cl)c1 (stereo unspecified)	i
CC(C)NC(=O)N1Cc2ccccc2-n2cccc2C1C (stereo unspecified)	i
